# Reference: PubChem BioAssay AID651815 (National Center for Advancing Translational Sciences (NCATS), 2012)
# Values joined by “and” are separate entries in the source; they are usually repeats but may differ in a detail not shown here. Identical values can stand only once. The whole screen tested about 2,100 compounds, of which about 1,100 (52%) were called active. About 29% were inconclusive and are not listed. The call rests on the fitted dose curve; in most records, active means well fitted inhibition curve with a large enough effect; inconclusive means small, poorly fitted or top-dose-only effect; inactive means no such curve, though single readings can be large or run the other way. The set was probably picked from earlier hits. This is one part of the list.
# Target: DNA dC->dU-editing enzyme APOBEC-3F (Homo sapiens) (UniProt Q8IUX4)
# Sequence (Q8IUX4 whole entry, looked up): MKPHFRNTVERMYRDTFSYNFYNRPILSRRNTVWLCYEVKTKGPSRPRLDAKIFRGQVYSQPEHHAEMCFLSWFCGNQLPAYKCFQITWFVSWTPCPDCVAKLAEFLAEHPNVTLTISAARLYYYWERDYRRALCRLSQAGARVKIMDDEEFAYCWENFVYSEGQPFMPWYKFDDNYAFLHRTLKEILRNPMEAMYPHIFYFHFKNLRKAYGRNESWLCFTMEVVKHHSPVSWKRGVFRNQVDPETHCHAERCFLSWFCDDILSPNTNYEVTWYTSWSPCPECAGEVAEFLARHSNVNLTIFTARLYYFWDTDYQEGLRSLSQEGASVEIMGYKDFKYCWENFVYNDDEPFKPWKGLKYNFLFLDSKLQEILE
# Experiment: qHTS for inhibitors of Vif-A3F interactions: Cherry picks counterscreen; further: nearly all actives have a fitted effect of over 65% in size
# Conditions: HeLa A3F-eYFP/Vif cells, eYFP fluorescence, 24 h; series mostly up to 46.1 µM
# Summary of the method: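 Rescue of Vif-driven A3F-eYFP degradation read as cellular eYFP fluorescence after 24 h compound exposure (several concentrations) in stable HeLa cells; MG132 (2 mM stock) as positive control.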
# Potency means the concentration at half of the fitted maximal effect.
row,Compound,Potency
1,N#CC1=C(N)C(C#N)(C#N)[C@H](c2c(F)cccc2F)[C@H]2CC3(CC=C12)OCCO3,16.4 µM (active)
2,Cc1ccc2c(c1C)NC(=O)CC(c1ccccc1O)=N2,inactive
3,COc1ccc(/C=C/C=C2\NC(=S)NC2=O)cc1,inactive
4,COc1ccc2[nH]c(C(=O)N/N=C/c3ccc(OC)c(O)c3)cc2c1,3.14 µM (active)
5,Cc1ccc(C(=O)CSC2=C(C#N)C(c3ccco3)C3=C(CCCC3=O)N2)cc1 (stereo not given),9.94 µM (active)
6,N#Cc1c(Nc2ccccc2)[n+]([O-])c2ccc(Cl)cc2[n+]1[O-],inactive
7,CCC[N+](C)(C)c1ccc(/C=C/c2ccncc2)cc1,18.4 µM (active)
8,COC(=O)C1C2CC3c4[nH]c5cc(OC)ccc5c4CCN3CC2CC(OC2CCCCO2)C1OC (stereo not given),inactive
9,CCC1=Nc2cc(C(=O)NCc3cccnc3)ccc2Sc2ccc(C)cc21,5.59 µM (active)
10,CCc1ccc2nc(N(CCCN(C)C)C(=O)c3ccc(S(=O)(=O)N(C)C4CCCCC4)cc3)sc2c1,inactive
11,CCc1ccc(/C=N/NC(=O)c2cc(-c3ccncc3)nc3ccccc23)s1,4.98 µM (active)
12,Cc1cc(/C=C/c2ccnc3ccccc23)ccc1N(C)C,10.3 µM (active)
13,Cc1ccc2c(CC(=O)NCc3ccco3)coc2c1C,9.94 µM (active)
14,N#CC1=C2SCC(O)(c3ccccc3)N2C(=O)CC1c1ccccc1 (stereo not given),4.98 µM (active)
15,CCOc1ccc2nc(NC(=O)c3nc(SC(C)C)ncc3Cl)sc2c1,11.6 µM (active)
16,NNC(=O)c1oc2nc(-c3ccccc3)cc(-c3ccco3)c2c1N,16.4 µM (active)
17,Cc1ccc(C(=O)c2cc([N+](=O)[O-])ccc2N2CCOCC2)cc1C,1.77 µM (active)
18,Fc1cccc(F)c1/C=N/NC(=S)Nc1cccnc1,inactive
19,CCc1ccc(C(=O)/C=C/c2ccc([N+](=O)[O-])o2)cc1,15.8 µM (active)
20,COc1ccccc1N=C(C)C1=C(O)CC(c2ccccc2)CC1=O (stereo not given),0.994 µM (active)
21,COc1ccccc1NC1=NC(c2ccc(Cl)cc2)N=C(N)N1 (stereo not given),12.5 µM (active)
22,OCCCn1c(C2CCCN2c2nc(-c3ccc(Cl)cc3)cs2)nc2cc(Cl)c(Cl)cc21 (stereo not given),inactive
23,C=CCOc1ccc2nc(NC(=O)OC)[nH]c2c1,2.5 µM (active)
24,CCS(=O)(=O)Nc1cccc(C2=NN(C(=O)c3ccco3)C(c3ccco3)C2)c1 (stereo not given),11.2 µM (active)

row,Compound,Potency
1,O=C(COC(=O)C12CC3CC(CC(Cl)(C3)C1)C2)N1CCCCC1,inactive
2,O=Cc1sc(Nc2ccccc2)nc1Cl,16.4 µM (active)
3,CCN1/C(=C/C=C2/SC(=Nc3cccc4ncccc34)N(C)C2=O)Sc2ccccc21,2.31 µM (active)
4,O=C(N/N=C/c1c(O)n(-c2ccc(Cl)cn2)c(=O)c2ccccc12)c1ccncc1,inactive
5,O=C(N=c1ccn(-c2nc3ccccc3nc2NS(=O)(=O)c2ccccc2)cc1)c1cccs1,inactive
6,C/C(CCC(C)C)=N\NC(=S)NCc1ccccc1,inactive
7,CCOC(=O)CSc1nc2c(c(=O)[nH]1)C(C)(CC)Cc1ccccc1-2 (stereo not given),5.8 µM (active)
8,CCCCN1C(=O)/C(=C/C=C2/CC(C)(C)CN2C)SC1=S,inactive
9,CN(C)c1ccc(C=Cc2nccc3ccccc23)cc1,14 µM (active)
10,COc1cccc(/C=N/NC(=O)c2cc3c(OC)c(OC)ccc3[nH]2)c1OC,3.53 µM (active)
11,Nc1c(C(=O)c2ccc(Cl)cc2)sc2nc3c(cc12)CCC3,18.4 µM (active)
12,N#CC1=C(N)C(C#N)(C#N)[C@H](c2ccoc2)[C@H]2CN(Cc3ccccc3)CC=C12,4.98 µM (active)
13,COc1ccc2[nH]cc(/C=C/c3cc[n+](C)cc3)c2c1,16.4 µM (active)
14,O=c1[nH]cnc2n[nH]nc12,10.3 µM (active)
15,Cc1ccc2[nH]cc(/C=C/c3cc[n+](C)cc3)c2c1,6.27 µM (active)
16,Oc1cccc(Nc2nc(O)c(/C=C3\C=Nc4ccccc43)s2)c1,20.6 µM (active)
17,Cc1ccc(Nc2nc(Cl)c(C=O)s2)cc1Cl,18.4 µM (active)
18,COc1ccc2cc(-c3nc(Cl)c4c5c(sc4n3)CC(C)CC5)c(=O)oc2c1 (stereo not given),20.6 µM (active)
19,Cc1ccc2nc(NS(=O)(=O)c3ccc(Cl)cc3)c(Nc3ccc(C(=O)O)cc3)nc2c1,14.6 µM (active)
20,COC(=O)c1c(-c2ccccc2Cl)noc1/C=C/N(C)C,inactive
21,Clc1ccc2c(c1)C(C1=NCCN1)c1ccccc1CS2 (stereo not given),3.14 µM (active)
22,CN1/C(=C/C=C(/C#N)C(N)=O)C(C)(C)c2ccccc21,7.04 µM (active)
23,C/C(=N\NC(=S)NCc1ccccc1)c1cccs1,inactive
24,CCN(CC)c1ccc2cc(-c3nc(-c4cccs4)no3)c(=O)oc2c1,0.291 µM (active)

row,Compound,Potency
1,COc1cc(/C=N/Nc2ccc(Cl)nn2)cc(OC)c1O,inactive
2,CN(C)/C=N/C1=C(C#N)C(c2cccs2)c2ccc3ccccc3c2O1 (stereo not given),4.98 µM (active)
3,NC(=O)c1ccccc1NC(=S)NC(=O)CCc1ccccc1,9.94 µM (active)
4,COc1ccccc1-c1cc(NC=O)c2ncc(-c3cccc(C(=O)N(C)C)c3)n2c1,14 µM (active)
5,Cc1ccc(S(=O)(=O)CCSc2nc(C)cc(C(F)(F)F)c2C#N)cc1,12.5 µM (active)
6,COc1cc(C2C3=C(COC3=O)Oc3cc4c(cc32)OCO4)ccc1OC(C)=O (stereo not given),3.14 µM (active)
7,Cc1cc(NC(=O)CSc2nc3c(C)cccc3cc2C#N)no1,6.51 µM (active)
8,COc1cc(CNCCSc2nnnn2C)ccc1OCc1c(F)cccc1Cl,inactive
9,CN1/C(=C\C=C(/C#N)C(=O)Nc2ccc(Cl)cc2)C(C)(C)c2ccccc21,5.59 µM (active)
10,COc1ccc(NC(=O)C2(C)Cc3c(-c4cccc(NC(C)=O)c4)ccnc3O2)cc1 (stereo not given),2.8 µM (active)
11,CCCn1nc(C(=O)N2CC(=O)Nc3ccccc32)c2ccccc2c1=O,11.2 µM (active)
12,CCOC(=O)c1ccc(NC(=S)NC(=O)C2CCCC2)cc1,inactive
13,COCCCNC(=S)N/N=C/c1cccc(OC)c1O,inactive
14,CC(C)n1cnc2c(NCc3ccccc3)cc(N[C@H](C)CO)cc21,14 µM (active)
15,CO/N=C\CC(=O)Nc1ccc(Cl)c(Cl)c1,9.94 µM (active)
16,CS(=O)(=O)Nc1ccc(C2=NN(S(C)(=O)=O)C(c3ccc4nccnc4c3)C2)cc1 (stereo not given),inactive
17,CCCOc1ccc(C(=O)Nc2cccc(NC(=O)c3ccc(Cl)cc3Cl)c2)cc1,20.6 µM (active)
18,COc1cc(C2Oc3ccccc3C=C2[N+](=O)[O-])cc(OC)c1OC (stereo not given),15.8 µM (active)
19,Fc1ccc(CNc2nc3ccc(Cl)cc3n3nnnc23)cc1,6.51 µM (active)
20,COc1ccc(C(=O)c2ccc(OC)c(OC)c2OC)cc1,6.27 µM (active)
21,COc1cc2c(cc1OC)CN(C(=O)c1cc(=O)c3ccccc3o1)CC2,11.2 µM (active)
22,COc1ccc(NC(=O)c2ccc3c(c2)c(C)c(C)n3Cc2ccc(F)cc2)cc1,4.61 µM (active)
23,NC(=O)C1CCN(c2nc3ccccc3nc2NS(=O)(=O)c2ccc(Br)cc2)CC1,16.4 µM (active)
24,CCOc1cc(/C=C(/C#N)C(=O)Nc2ccc(O)cc2)cc(Br)c1O,15.8 µM (active)

row,Compound,Potency
1,O=c1c(Cl)c2oc3ccccc3nc-2c2ccccc12,16.4 µM (active)
2,Cc1ccnc(NC(=S)NC(=O)/C=C/c2ccco2)c1,11.2 µM (active)
3,CCc1cccc2cc3c(N)c(C(=O)Nc4ccc(S(=O)(=O)N5CCCC5)cc4)sc3nc12,6.27 µM (active)
4,O=C1CC(c2cc(Br)ccc2F)c2cc3c(cc2N1)CCC3 (stereo not given),1.12 µM (active)
5,CCC(C)Sc1cccc(-c2nc3cc(C)ccn3c2NC2CCCCC2)c1 (stereo not given),inactive
6,CC(C)(C)n1ncc2c(=O)n(CC(=O)NCc3ccc(F)cc3)cnc21,14 µM (active)
7,COC(=O)c1cc(Nc2nc3ccccc3nc2NS(=O)(=O)c2ccc(C)cc2)ccc1Cl,18.4 µM (active)
8,COC(=O)c1cnc(Nc2cc(C)ccc2OC)c2ccccc12,inactive
9,CCOC1=C/C(=C/c2c(N)n3nc(-c4ccccc4)sc3nc2=O)C=CC1=O,inactive
10,O=c1cc(-c2ccccc2)[nH]c2ccccc12,2.23 µM (active)
11,O=[N+]([O-])c1ccccc1S(=O)(=O)Nc1ccc(-c2ccc(N3CCOCC3)nn2)cc1,inactive
12,Clc1ccsc1-c1csc(-c2cccnc2)n1,15.8 µM (active)
13,O=C(Nc1nnc(-c2ccc3c(c2)CCCC3)o1)c1c(F)cccc1F,inactive
14,COc1ccc(NC(=O)c2sc3nc4c(cc3c2N)CN(Cc2ccccc2)CC4)c(OC)c1,18.4 µM (active)
15,Cc1cccc(CSc2cccc3cccnc23)c1,inactive
16,Nc1nc2n[nH]nc2c(=O)[nH]1,9.2 µM (active) and 3.96 µM (active)
17,CCN1CCN(c2c(/C=C3\SC(=S)N(Cc4ccco4)C3=O)c(C)c(C#N)c(=O)n2C)CC1,14.6 µM (active)
18,COC(=O)C1=COC(C)C2CN3CCc4c([nH]c5cc(OC)c(OC)cc45)C3CC12 (stereo not given),inactive
19,CCN1CCc2nc3sc(C(=O)c4ccccc4)c(N)c3cc2C1,23.1 µM (active)
20,O=C(c1ccccc1F)n1c2c(c3ccccc31)CCCC2,11.2 µM (active)
21,N#Cc1c(C(F)(F)F)cc(-c2cccs2)nc1SCC(=O)Nc1cccc(C(F)(F)F)c1,20.6 µM (active)
22,O=C(Nc1ncc(Cc2ccc(SC(F)F)cc2)s1)c1ccccc1,2.23 µM (active)
23,COc1ccccc1NC(=O)C1=C(C)Nc2nc3ccccc3n2C1c1cccs1 (stereo not given),1.4 µM (active)
